Screening results: PubChem, several laboratories
This is a sample that favours compounds with a hit; in the whole collection about 1.9% have one here.
LANA-H2B inh: blockers of LANA interaction with H2A/H2B – biochemical, FP readout, HTS, primary screen. Protein LANA1 (Human herpesvirus 8 type P (isolate GK18)), Q9QR71. inhibition, % (no concentration beside the values). cell-free LANA-H2A/H2B peptide, fluorescence polarization. hit rate 0.6% among 320,000; in the data active = inhibition mostly above about 10%, no sharp cut-off; inactive = mostly below about 6.7%
MEX-5 binding: MEX-5 zinc finger RNA-binding disruptors – biochemical, C. elegans, fluorescence polarization, MLPCN library, primary screen | activity score (negative = inhibition of binding), % at 10 µM | hit rate 0.38% among 300,000 | Zinc finger protein mex-5 (Caenorhabditis elegans), Q9XUB2 | MEX-5/FITC-TCR2 RNA binding; hits give low values;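 active = inhibition past about -25% in most replicates, and total fluorescence under double the plate's negative control median, limit read from the data; inconclusive = replicates evenly split on the limit, or fluorescence at least double controls; inactive = too little inhibition in most replicates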
Target sequence (Q9XUB2 whole entry, looked up): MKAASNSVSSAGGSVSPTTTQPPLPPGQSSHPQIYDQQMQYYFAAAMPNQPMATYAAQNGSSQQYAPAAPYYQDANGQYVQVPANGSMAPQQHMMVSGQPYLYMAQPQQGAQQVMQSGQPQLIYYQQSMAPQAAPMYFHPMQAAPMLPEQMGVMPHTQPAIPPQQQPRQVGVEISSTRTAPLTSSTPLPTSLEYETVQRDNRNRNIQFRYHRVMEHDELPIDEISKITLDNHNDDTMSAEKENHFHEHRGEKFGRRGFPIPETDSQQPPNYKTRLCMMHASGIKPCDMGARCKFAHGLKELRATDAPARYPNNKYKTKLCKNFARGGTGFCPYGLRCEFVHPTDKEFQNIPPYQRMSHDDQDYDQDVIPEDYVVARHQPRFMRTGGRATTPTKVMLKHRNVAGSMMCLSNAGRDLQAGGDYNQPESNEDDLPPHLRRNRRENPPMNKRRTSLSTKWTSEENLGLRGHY
MCL1 BIM primary: inhibitors of MCL1 binding to BIM-BH3, primary screen, biochemical, fluorescence polarization; inhibition, % at 10.9 µM; hit rate 0.68% among 320,000; AID 2057, 2009; GST-MCL1 / FITC-Bim-BH3 fluorescence polarization; Induced myeloid leukemia cell differentiation protein Mcl-1 (Homo sapiens), Q07820;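 active = inhibition above the mean inhibition of all tested compounds plus 3 SD, set per campaign, cut at about 40% in these data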;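 also: higher means more loss of mP so more displacement of Bim peptide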
Yeast superoxide: reduction of superoxide in aged yeast, primary screen, HTS; S. cerevisiae aged cells, superoxide DHE fluorescence; hits give low values; superoxide response (% of plate mean), % at 10 µM; hit rate 0.18% among 330,000;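 active = superoxide response under a set limit, about three screen SD below normal, cut at about 65% in these data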;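 also: yeast aged for seven days with compound at 30 °C before DHE staining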
Bcl-xL primary: inhibitors of human Bcl-xL, primary screen, biochemical, fluorescence polarization, HTS | GST-Bcl-xL / FITC-Bim BH3 peptide fluorescence polarization | inhibition, % at 10.9 µM | Bcl-2-like protein 1 (Homo sapiens), Q07817 | hit rate 0.7% among 320,000 | AID 2129, 2009;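 active = inhibition above the mean of all tested compounds plus 3 SD, cutoff set per campaign, cut at about 30% in these data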;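 also: inhibitors lower millipolarization by displacing the labeled peptide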
Target sequence (Q07817 whole entry, looked up): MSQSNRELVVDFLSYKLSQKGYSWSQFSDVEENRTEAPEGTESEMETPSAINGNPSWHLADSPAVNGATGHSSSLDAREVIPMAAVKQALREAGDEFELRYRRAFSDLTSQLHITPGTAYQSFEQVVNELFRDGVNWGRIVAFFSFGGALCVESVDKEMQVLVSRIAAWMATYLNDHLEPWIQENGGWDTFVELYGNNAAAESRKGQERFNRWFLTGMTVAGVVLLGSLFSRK
GLD-1 RNA inh: GLD-1/TGE RNA complex disruptors, primary screen, biochemical, fluorescence polarization; Female germline-specific tumor suppressor gld-1 (Caenorhabditis elegans), Q17339; purified GLD-1 + fluorescein TGE RNA; inhibition, % at 5.96 µM; hit rate 0.44% among 320,000;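 active = percent inhibition above a per-plate cutoff, the plate mean of test compounds plus 3 SD, cut at about 30% in these data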
Each line names hits and unclear results; the compound was inactive in the other large screens.

O=C(CN1CCN(S(=O)(=O)N2CCCCC2)CC1)Nc1ccc(Cl)c(Cl)c1	LANA-H2B inh 45
COc1c(O)cccc1[C@@H](O)C1CCN(CCc2ccc(F)cc2)CC1	MEX-5 binding -29, Bcl-xL primary 41, GLD-1 RNA inh 58
Cc1cccc(OCCC(=O)NNC(=O)c2ccoc2C)c1	none (no result: MEX-5 binding)
Cc1ccc(-n2c(SC3CCOC3=O)nc3ccccc3c2=O)cc1 (stereo unspecified)	Bcl-xL primary 31
CC(=O)Nc1cccc(NC(=O)Cc2cccs2)c1	none
COc1ccc(/C=C/C(=O)Nc2ccc(C)c(S(=O)(=O)N3CCOCC3)c2)cc1	none (no result: LANA-H2B inh, MEX-5 binding, MCL1 BIM primary, Bcl-xL primary)
Cc1cc(C)n2nc(SCC(=O)NC(=O)c3ccc(OC(F)F)cc3)nc2n1	none (no result: MEX-5 binding, MCL1 BIM primary, Bcl-xL primary)
Cc1cc(C)cc(NC(=S)N2CCN(c3ncccn3)CC2)c1	LANA-H2B inh 21
Cn1ccnc1SCC(=O)Nc1ccc2c(c1)OCO2	none
Cc1c(NC(=O)Nc2cccc(F)c2)c(=O)n(-c2ccccc2)n1C	GLD-1 RNA inh 121
COc1cc(/C=C2\C(C)=C(C#N)c3nc(N)c(C#N)c(C)c32)ccc1OCC(=O)O	Bcl-xL primary 34.5
CC(C)Oc1ccc(S(=O)(=O)N2CCOCC2)cc1NC(=O)C1COc2ccccc2O1 (stereo unspecified)	none (no result: LANA-H2B inh, MEX-5 binding)
Cc1ccc(CCN2CC(C(=O)NC3CCCCC3)CC2=O)cc1 (stereo unspecified)	LANA-H2B inh 22
CN(C)C(=O)c1ccc(NC(=O)CSc2nnc(-c3cccs3)n2N)cc1	none (no result: MEX-5 binding)
Cc1cc(OCC(=O)OCC(=O)Nc2cc(S(=O)(=O)N3CCOCC3)ccc2Cl)ccc1Cl	none (no result: MEX-5 binding, MCL1 BIM primary, Bcl-xL primary)
Cc1ccccc1CS(=O)(=O)Cc1ccc(C(=O)NCc2ccccn2)o1	Bcl-xL primary 31
C=Cc1c(C)c2cc3[nH]c(cc4nc(cc5nc(cc1[nH]2)C(C)=C5CCC(=O)O)C(CCC(=O)O)=C4C)c(C)c3C=C	MEX-5 binding -41.8, MCL1 BIM primary 82.8
Cc1ccnc2nc(C(=O)OCC(=O)Nc3ccc4c(c3)OCCO4)nn12	none (no result: MEX-5 binding, MCL1 BIM primary, Bcl-xL primary)
C=CCn1c(C)cc(C)c(C#N)c1=O	none
O=C(O)Cc1sc(NC2CCCCC2)nc1-c1ccc(Cl)cc1	none
Cc1[nH]n(C)c(=O)c1C(=O)c1c(-c2ccccc2Cl)noc1C	Yeast superoxide 65
COc1cc(C(=O)COC(=O)c2ccncc2)cc(OC)c1OC	none (no result: MEX-5 binding, MCL1 BIM primary, Bcl-xL primary)
O=C(N/N=C/c1ccc(C(F)(F)F)cc1)c1ccc(O)cc1	none
CCc1cccc(C)c1NC(=O)c1ccccc1	none
CC1CCc2onc(C(=O)NCc3ccco3)c2C1 (stereo unspecified)	LANA-H2B inh active
CC(C)N1CCc2c(sc(NC(=S)NC(=O)c3ccccc3)c2C#N)C1	none
O=C(NCc1ccco1)c1noc2c1CCCC2	none
COc1ccc2nc3ccccc3nc2c1NC(=O)c1ccc(Br)cc1	MEX-5 binding inconclusive, MCL1 BIM primary 42, Bcl-xL primary 39
N#CC1=C(N)Oc2cc(N)ccc2C1c1ccsc1 (stereo unspecified)	none
COc1ccc(Cl)cc1C(=O)NNC(=O)c1cc2ccccc2o1	none (no result: MEX-5 binding, MCL1 BIM primary, Bcl-xL primary)
COCCN(C(=O)/C=C/c1ccccc1)c1nnc(-c2cccnc2)s1	LANA-H2B inh 56
O=C(C[n+]1ccccc1)Nc1ccccc1[N+](=O)[O-]	LANA-H2B inh 111
O=C(c1ccccc1)c1cc2ccc(O)cc2oc1=O	LANA-H2B inh 41
COc1ccc(NC(=O)C2CCCN(S(=O)(=O)c3ccc4c(c3)CC(C)N4C(C)=O)C2)cc1 (stereo unspecified)	none
CC(=O)Nc1cccc(NC(=O)CSc2ccc(-c3ccccn3)nn2)c1	none
CCn1c(SCC(=O)Nc2ccc(N3CCOCC3)cc2)nnc1C1CC1	none (no result: MEX-5 binding)
COC(=O)C1Sc2[nH]c(=O)sc2C(c2ccc(Cl)cc2)C1C(=O)OC (stereo unspecified)	none
O=C(c1ccc(N2CCCC2=O)cc1)N1CCN(c2ccccc2O)CC1	none (no result: MEX-5 binding)
CC(C(=O)Nc1ccc(Br)cc1)N(C)CC(=O)NCc1ccco1 (stereo unspecified)	none (no result: MEX-5 binding)
OCCCNc1ncnc2sc3c(c12)CCN(Cc1ccccc1)C3	MEX-5 binding -28
Cc1cccc(NC(=O)/C(C#N)=C\c2ccc(C(=O)O)cc2)c1	none
Cc1nnc(SCC2=C(C(=O)O)N3C(=O)C(NC(=O)Cn4cnnn4)C3SC2)s1 (stereo unspecified)	none
CNC(=O)/C(C#N)=C/c1c(N(Cc2ccccc2)Cc2ccccc2)nc2c(C)cccn2c1=O	Bcl-xL primary 154
CC(=O)CSc1nc2cc3c(cc2cc1C#N)OCCO3	MCL1 BIM primary 41.8, Bcl-xL primary 34.1
CCOc1ccc(NC(=O)COC(=O)CCN2C(=O)C3CC=CCC3C2=O)cc1OCC (stereo unspecified)	LANA-H2B inh 40 (no result: MEX-5 binding)
O=C(N/N=C/c1cc(Cl)cc([N+](=O)[O-])c1O)c1ccc2c(c1)OCO2	MEX-5 binding -31
C/C(=N\N=C(N)N)c1ccc(C)c(C)c1	LANA-H2B inh 15
O=C(NNc1ccccc1)C(=O)NNS(=O)(=O)c1ccc([N+](=O)[O-])cc1	MEX-5 binding -35
Cc1ccc(S(=O)(=O)N2CCOCC2)cc1C(=O)Nc1ccc2c(c1)OCCO2	none (no result: MEX-5 binding)
CC1CCC2(CC1)NC(=O)N(CC(=O)Nc1ccc(F)cc1)C2=O (stereo unspecified)	LANA-H2B inh 38 (no result: MEX-5 binding)
COc1cc(NC(=O)c2ccc(Br)cc2)c(OC)cc1NC(=O)c1ccccc1	none
